The values that follow come from PubChem BioAssay.

One may read the viability as a read-out of living cells in per cent, often relative to untreated cells.

The nature of test [1]: liver-stage malaria parasite growth inhibition, primary screen, cell-based, HepG2, luciferase luminescence, HepG2 viability (AID 624349; in the data active means parasite load remaining mostly below about 12%, no sharp cut-off; inactive means mostly above about 10%;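 further: 100% = mean of DMSO negative control wells on the same plate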). To be noted: P. berghei liver stage in HepG2, luciferase luminescence, concentration not given here; parasite load remaining: stronger effect = lower value; viability: measured here: HepG2 viability without parasites.
Test [2] is described as follows: stimulators of nuclear beta-catenin in C2C12, primary screen, imaging, WNT3A-conditioned medium, mouse C2C12, NPC library (AID 1117326; in the data active means nuclear beta-catenin stimulation mostly above about 4.2%, no sharp cut-off; inactive means mostly below about 10%). To be noted: stronger effect = higher value.
Test [3] is described as follows: stimulators of insulin release from INS-1E, primary screen, cell-based, 5 mM glucose, NPC library (AID 1117329;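 active means compound raises insulin release from rat beta cells at 5 mM glucose, no numeric limit stated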). The settings on record: rat INS-1E insulin secretion, at 10 µM, stronger effect = higher value.
Test [4] can be described thus: growth inhibition of GSK3B-pretreated HCT116 cells – cell-based, CellTiter-Glo, 0.2 to 20 µM (AID 1117336;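 active means compounds lowering colon cancer cell viability after pretreatment blocking the GSK3B kinase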). To be noted: HCT116 viability after GSK3B inhibitor, at 20 µM, stronger effect = higher value.
A short description of test [5]: inhibition of endothelial tube formation, primary screen, imaging, VEGF stimulated, CD31 staining, tube area, NPC library (AID 1117340;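 active means compound that reduces growth-factor-driven endothelial tube area in a mixed cell culture, no cutoff stated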). To be noted: VEGF-stimulated ADSC/ECFC co-culture, at 10 µM, stronger effect = higher value.
Test [6] in a line: glucagon-like peptide 1 release enhancers, primary assay, NCI-H716 cell line, NPC library (AID 1117341;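 active means compound raises GLP1 secretion from the human gut endocrine cells, with no numeric limit stated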). The settings on record: NCI-H716 cells, at 10 µM, stronger effect = higher value.
Test [7] in a line: HCT116 colon cancer cell growth inhibition, primary screen, CellTiter-Glo luminescence, NPC library (AID 1117342;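 active means compounds that lower survival of HCT116 colon cancer cells in the luminescence readout, no numeric limit stated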). The settings on record: at 20 µM (top of the series). In general terms: In ATP-based viability assays light output follows the ATP content of the culture.
The nature of test [8]: CellTiter-Glo luminescent readout of SW480 viability loss, NPC library primary (AID 1117343;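 active means compounds that lower viability of the colon cancer cells in the luminescence readout, with no numeric limit stated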). To be noted: CellTiter-Glo luminescence; at 20 µM (top of the series) unless noted.
A short description of test [9]: decreased DLD-1 cellular survival, CellTiter-Glo luminescent readout, NPC compound collection, primary HTS (AID 1117346;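 active means compounds that lower survival of DLD-1 colon cancer cells in the luminescence readout, no cutoff given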). To be noted: DLD-1 viability, CellTiter-Glo luminescence; at 20 µM (top of the series).
The nature of test [10]: sensitizers of A549 cells to miR-34 induction, primary screen, imaging, A549 dox-inducible miR-34, nuclei and caspase counts (AID 1347080;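 active means compounds whose cell count with miR-34 switched on is under 0.7 times the count with it off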). To be noted: A549 miR-34 inducible, Hoechst nuclei count, 48 h.
Test [11] can be described thus: survival rescue of mitochondrial mutant cells in low glucose, primary screen, MELAS cybrids, Rieske KO mouse fibroblasts, CellTiter-Glo (AID 1508586).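 Further: z relative to plate mean and SD of compound and empty wells.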
The target of test [12] is NAD(+) hydrolase SARM1 (Homo sapiens) (UniProt Q6SZW1). The test is described as follows: SARM1 TIR NADase inhibitors, cell lysate, NAD-Glo luminescence (AID 1508614;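 active means compound whose remaining NAD level is above about 45 nM, limit read from the data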). The settings on record: SAM-TIR HEK293T lysate NADase, at 1 µM, stronger effect = higher value.
Test [13] can be described thus: viability rescue of complex I mutant cybrids, primary screen, cell-based, galactose medium, ATP luminescence (AID 1645843;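 active means z-score of at least 1.8 in each of two replicates, scored against plate mean and spread of sample wells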;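 further: positive z means more ATP and so rescue of galactose-driven cybrid death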). The settings on record: complex I mutant cybrid cells, 72 h, stronger effect = higher value.
Setting [14] is: stronger effect = lower value, cell number ratio, induced over uninduced.
[15] abbreviates: measured here: relative caspase fold change +Dox/-Dox.
The mark [16] stands for this setting: measured here: total cells with miR-34 induction, stronger effect = lower value.
The mark [17] stands for this setting: measured here: total cells without miR-34 induction.
[18] abbreviates: MELAS cybrid survival, CellTiter-Glo 48 h, stronger effect = higher value.
Setting [19] is: Rieske KO mouse fibroblast survival, CellTiter-Glo 72 h.

Where “and” joins values, the source holds several entries; their conditions need not be identical. Identical values can stand only once. Calls of active or inactive are those of the source.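 How the source made its calls, unless noted: active means mean z-score across replicates of 1.96 or higher in either the MELAS or the Rieske mutant cell line; inactive means the rest.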

Chain of NAD(+) hydrolase SARM1 (Homo sapiens) (Q6SZW1 whole entry, looked up): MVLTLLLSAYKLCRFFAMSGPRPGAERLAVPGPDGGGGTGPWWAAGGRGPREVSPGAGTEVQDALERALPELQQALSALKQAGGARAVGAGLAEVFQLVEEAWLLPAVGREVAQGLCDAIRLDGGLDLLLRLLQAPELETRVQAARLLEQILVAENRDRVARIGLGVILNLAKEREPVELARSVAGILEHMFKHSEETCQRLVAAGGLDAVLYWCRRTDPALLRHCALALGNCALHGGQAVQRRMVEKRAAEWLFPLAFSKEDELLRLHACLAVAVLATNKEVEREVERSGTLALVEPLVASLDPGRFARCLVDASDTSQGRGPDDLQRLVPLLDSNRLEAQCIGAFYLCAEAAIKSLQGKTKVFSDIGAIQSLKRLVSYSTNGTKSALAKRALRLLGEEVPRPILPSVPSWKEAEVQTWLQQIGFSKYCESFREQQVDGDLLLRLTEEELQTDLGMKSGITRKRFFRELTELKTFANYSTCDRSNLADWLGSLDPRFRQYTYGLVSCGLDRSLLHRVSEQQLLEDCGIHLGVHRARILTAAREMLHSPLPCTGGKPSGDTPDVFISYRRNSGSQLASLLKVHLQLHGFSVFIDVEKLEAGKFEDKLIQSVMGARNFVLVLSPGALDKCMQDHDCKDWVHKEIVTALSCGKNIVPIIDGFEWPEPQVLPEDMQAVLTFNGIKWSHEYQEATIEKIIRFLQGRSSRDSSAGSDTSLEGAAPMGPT

`COc1ccccc1O`: the parasite load remaining in [1] is 50.2% (inactive). Besides, in test [1], the viability came to 93.5%. The nuclear beta-catenin stimulation was -1.7% (inactive) in [2] (at 10 µM) and 2.4% in test [2] (stimulation, at 2 µM). Also, the insulin secretion stimulation in [3] was 2.9% (inactive). Also, the viability decrease in test [4] is -10.4% (inactive). Moreover, in test [5], the tube area decrease was -0.8% (inactive). Further, the GLP1 secretion stimulation in test [6] was -3.6% (inactive). For the same molecule, the inhibition of viability in [7] was 3% (inactive). In addition, the viability decrease (inhibition) in test [8] was 1.3% (inactive); in test [9], -5.1% (inactive). In addition, the fold change in test [10] (setting [14]) is 0.954 (inactive); in test [10] (setting [15]) it was 1.02. The values for the cell count in [10] (setting [16]) and in test [10] (setting [17]) were 10200 and 10700, respectively. The z-score was 0.215 (inactive) and 0.0947 (inactive) in test [11] (setting [18]); -0.0355 and -0.379 in test [11] (setting [19]); 0.615 (inactive) in test [13]. Besides, in test [12], the remaining NAD is 10 nM (inactive).

As to `COc1nccnc1NS(=O)(=O)c1ccc(N)cc1`, the nuclear beta-catenin stimulation in test [2] (at 10 µM) was 1.5% (inactive); in test [2] (stimulation, at 2 µM) it was 3.9%. The insulin secretion stimulation in test [3] is 1.7% (inactive). For the same molecule, the viability decrease in test [4] is 3.6% (inactive). In addition, the tube area decrease in test [5] is 2.9% (inactive). Moreover, the GLP1 secretion stimulation in [6] is 2.7% (inactive). Further, the inhibition of viability in test [7] was 6.8% (inactive). Moreover, the viability decrease (inhibition) in test [8] was -1.3% (inactive); in test [9] it was -5.6% (inactive). The fold change is 0.87 (inactive) in [10] (setting [14]) and 0.163 in [10] (setting [15]). In addition, the cell count in [10] (setting [16]) amounted to 9240; in [10] (setting [17]) it was 10600. For the same molecule, the results for the z-score in test [11] (setting [18]), in [11] (setting [19]) and in test [13] were 0.483 (inactive), -0.166 and -0.33 (inactive), respectively.

On to `COC(=O)C1=C(C#N)NC(C)=C(C(=O)OC(C)C)C1c1cccc([N+](=O)[O-])c1` (stereo unspecified), for which the nuclear beta-catenin stimulation in test [2] (at 10 µM) was -1.3% (inactive); in test [2] (stimulation, at 2 µM), 2.3%. Besides, in test [3], the insulin secretion stimulation was -0.1% (inactive). Moreover, the viability decrease in [4] is 9.8% (inactive). Also, the tube area decrease in test [5] is 9.9% (inactive). Besides, the GLP1 secretion stimulation in test [6] is -3.9% (inactive). In addition, the inhibition of viability in test [7] is 56.2% (active). In addition, the viability decrease (inhibition) in test [8] is 65.8% (active); in test [9], 29.6% (active). Besides, the fold change in test [10] (setting [14]) is 0.976 (inactive); in test [10] (setting [15]), 0.643. Also, the cell count stood at 7820 in test [10] (setting [16]) and 8010 in test [10] (setting [17]). Also, the z-score in [11] (setting [18]) was -0.465 (inactive) and 0.607 (inactive); in [11] (setting [19]) it was 0.162 and 0.638.

As to `CN(Cc1ccc(C(C)(C)C)cc1)Cc1cccc2ccccc12`, the parasite load remaining in [1] was 43.3% (inactive). In addition, in [1], the viability was found to be 140%. Besides, the nuclear beta-catenin stimulation in test [2] (at 10 µM) was -1.4% (inactive); in test [2] (stimulation, at 2 µM), -0.7%. Moreover, the insulin secretion stimulation in test [3] is -1% (inactive). In addition, the viability decrease in test [4] was 37.6% (inactive). The tube area decrease in test [5] is 7.1% (inactive). Further, the GLP1 secretion stimulation in [6] is -4% (inactive). In [7], the inhibition of viability was 50.7% (active). Moreover, the viability decrease (inhibition) in test [8] is 62.7% (active); in [9], 37.8% (inactive). In addition, the fold change is 0.848 (inactive) and 0.895 (inactive) in test [10] (setting [14]); 0.76 and 0.344 in [10] (setting [15]). Further, the cell count was 7540 and 9920 in [10] (setting [16]); 8900 and 11100 in test [10] (setting [17]). Moreover, the z-score in [11] (setting [18]) was -0.284 (inactive) and -0.0947 (inactive) and -0.415 (inactive); in test [11] (setting [19]) it was -0.307 and 0.166 and -0.508; in test [13], -1.71 (inactive).

As to `CCN[C@H]1CN(CCCOC)S(=O)(=O)c2sc(S(N)(=O)=O)cc21`, the parasite load remaining in test [1] is 113% (inactive) and 65.9% (inactive). In addition, the viability in test [1] is 109% and 72.4%. The nuclear beta-catenin stimulation is 1.3% (inactive) in [2] (at 10 µM) and 1.1% in test [2] (stimulation, at 2 µM). In addition, in test [3], the insulin secretion stimulation was 3.9% (inactive). In addition, in test [4], the viability decrease was -7.1% (inactive). Also, the tube area decrease in test [5] is -15% (inactive). In test [6], the GLP1 secretion stimulation was 0.6% (inactive). Also, in [7], the inhibition of viability is 6.4% (inactive). For the same molecule, the viability decrease (inhibition) in test [8] was 7.5% (inactive); in test [9] it was 14.9% (inactive). Besides, the figures for the fold change in [10] (setting [14]) and in test [10] (setting [15]) were 0.831 (inactive) and 1.12, respectively. Moreover, the cell count was 8040 in test [10] (setting [16]) and 9670 in test [10] (setting [17]). The z-score was 0.333 (inactive) in test [11] (setting [18]) and 0.0327 in test [11] (setting [19]). For the same molecule, the remaining NAD in test [12] is 10 nM (inactive).
